Reference: PubChem BioAssay AID1497 (Sanford-Burnham Center for Chemical Genomics, 2009)
Hit rate of the full screen: of about 93,000 compounds, about 500 (0.54%) were called active.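 Rule for the calls: active = primary inhibition of 50% or more at 10 µM, then 40% or more on retest; inactive = the rest.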 The full list was thinned out, with actives kept by preference.

These compounds were tested against Integrin beta-2 (Homo sapiens) + Integrin alpha-M (Homo sapiens) (UniProt P05107+P11215) (assay: inhibitors of CD11b/CD18 adhesion to fibrinogen, primary screen, K562 cells, luminescence (AID 1497)). Conditions: ATPlite luminescence, at 10 µM, active compounds read high, Mn2+ added to activate the integrin.
Chain of Integrin beta-2 (Homo sapiens) + Integrin alpha-M (Homo sapiens) (P05107 whole entry, looked up, other chains not shown): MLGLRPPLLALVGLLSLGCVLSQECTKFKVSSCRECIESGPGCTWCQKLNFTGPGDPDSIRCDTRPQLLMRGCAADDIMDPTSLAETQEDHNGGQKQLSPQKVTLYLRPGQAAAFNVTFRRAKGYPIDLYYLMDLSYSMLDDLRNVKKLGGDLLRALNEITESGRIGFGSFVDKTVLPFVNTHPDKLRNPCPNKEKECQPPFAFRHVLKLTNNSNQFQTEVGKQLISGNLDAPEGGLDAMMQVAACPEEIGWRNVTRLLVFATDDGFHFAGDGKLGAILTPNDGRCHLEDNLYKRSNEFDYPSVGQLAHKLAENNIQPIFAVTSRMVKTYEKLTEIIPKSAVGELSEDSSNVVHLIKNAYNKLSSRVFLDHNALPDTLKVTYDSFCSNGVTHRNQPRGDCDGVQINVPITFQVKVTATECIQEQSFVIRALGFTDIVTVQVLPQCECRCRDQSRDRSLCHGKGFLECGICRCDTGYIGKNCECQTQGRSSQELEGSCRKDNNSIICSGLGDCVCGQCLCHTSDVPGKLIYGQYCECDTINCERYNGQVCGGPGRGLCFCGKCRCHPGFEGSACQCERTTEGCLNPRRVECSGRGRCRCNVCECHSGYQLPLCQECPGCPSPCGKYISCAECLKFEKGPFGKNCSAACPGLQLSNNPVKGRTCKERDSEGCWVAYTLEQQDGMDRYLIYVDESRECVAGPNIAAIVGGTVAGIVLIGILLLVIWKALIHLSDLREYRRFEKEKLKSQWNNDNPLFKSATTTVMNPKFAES
O=C(COC(=O)Cc1ccc(F)cc1)Nc1cc(S(=O)(=O)N2CCOCC2)ccc1N1CCCC1 was tested, and the inhibition was -0.6% (inactive). Cc1[nH]n(-c2cccc(Cl)c2)c(=O)c1-c1ccc(Cl)cc1 was tested, and the inhibition was 94.7% (active). For Cc1ccc(C)c(NC(=S)NCC(c2cccnc2)N2CCOCC2)c1 (stereo not given), the inhibition was -16.8% (inactive). In the case of C/C(=N\NC(=O)CCn1nc(C)cc1C)C(C)(C)C, the inhibition is reported as 1% (inactive). With Cc1cc2oc(=O)cc(CN3CCN(S(=O)(=O)c4cccs4)CC3)c2cc1C(C)C the inhibition was 22.2% (inactive). In the case of Cn1c(CN2CCOCC2)nc2cc(NC(=O)c3ccc(Cl)cc3)ccc21, the inhibition is reported as 87.2% (active). CCOc1ccc(NC(=O)COc2ccc(C(=O)NC3CCCc4ccccc43)cc2OC)cc1 (stereo not given) was tested, and the inhibition was 1.8% (inactive). Cc1ccc(/C=N/NC(=O)CNC(=O)COc2ccccc2)o1 was tested, and the inhibition was -10.5% (inactive). For COCCCNC(=O)Cn1cc(/C=C(\C#N)C(=O)N2CCN(c3ccccc3)CC2)c2ccccc21, the inhibition was 21.8% (inactive). With COc1cccc(N(C(=O)C2COc3ccccc3O2)C(C(=O)NC2CCCCC2)c2ccc(O)cc2)c1 (stereo not given) the inhibition was -5% (inactive). For Cc1ccc(S(=O)(=O)Nc2nc3ccccc3nc2N2CCc3ccccc3C2)cc1, the inhibition was 71.6% (inactive). With COc1ccc([N+](=O)[O-])cc1NC(=O)c1ccc(N(Cc2ccccc2C)S(C)(=O)=O)cc1 the inhibition was 4% (inactive). N#CCOc1ccc(C2=NO[C@@H]3[C@@H]4C[C@@H]([C@H]5C(=O)N(c6ccc7c(c6)OCO7)C(=O)[C@@H]45)[C@H]23)cc1 was tested, and the inhibition was -2% (inactive). For CC1CCN(c2ccc(C(=O)NCc3ccc4c(c3)OCO4)cc2[N+](=O)[O-])CC1, the inhibition was 6.9% (inactive). With CCOC(=O)c1csc(NC(=O)Nc2cccc(OC)c2)n1 the inhibition was -1.6% (inactive). For O=C(NC(Nc1nc2ccc([N+](=O)[O-])cc2s1)(C(F)(F)F)C(F)(F)F)c1ccccc1, the inhibition was 93.8% (active). For C=CCn1c(SCC(N)=O)nnc1-c1cc2c(s1)CCC(CC)C2 (stereo not given), the inhibition was 18.8% (inactive). For Oc1c(Br)cccc1/C=N/Nc1c(F)c(F)c(F)c(F)c1F, the inhibition was 99.8% (inactive). CCN(/N=C/c1ccc(N(C)C)cc1)c1nc2ccccc2[nH]1 was tested, and the inhibition was 15% (inactive). For CC(=O)Nc1ccc(S(=O)(=O)Nc2nc(-c3ccc(C(C)(C)C)cc3)cs2)cc1, the inhibition was 0.9% (inactive). O=C(Nc1nnc(C2COc3ccccc3O2)o1)c1ccc(F)cc1 (stereo not given) was tested, and the inhibition was -27.3% (inactive). With CCCOC(=O)c1c(NC(=O)c2cnn3c2NC(c2ccccc2)CC3C(F)(F)F)sc2c1CCCC2 (stereo not given) the inhibition was -9.3% (inactive). Cc1ccc(S(=O)(=O)C(C#N)c2nc3ccccc3nc2N2CCCC2)cc1C (stereo not given) was tested, and the inhibition was 63.1% (active). With O=C1NC(c2ccc(-c3ccccc3[N+](=O)[O-])o2)C(C(=O)c2ccc(Cl)cc2)C(O)(C(F)(F)F)N1 (stereo not given) the inhibition was 13.3% (inactive). C/C(=N/NC(=O)C1COc2ccccc2O1)c1ccco1 (stereo not given) was tested, and the inhibition was 4.4% (inactive). CCOc1cc(CNCc2ccccn2)ccc1OCC(=O)NC(C)(C)C was tested, and the inhibition was 7.5% (inactive). Cc1ccc(C)c(NC(=O)C(OC(=O)c2ccc(C)s2)c2ccccc2)c1 (stereo not given) was tested, and the inhibition was 16.7% (inactive). Cc1ccc2[nH]cc(CCNC(=O)c3ccc([N+](=O)[O-])cc3)c2c1 was tested, and the inhibition was -25.6% (inactive). For CC(C)N1C(=O)N(c2ccccc2)C(C)(O)CC1(C)C (stereo not given), the inhibition was -10.1% (inactive). For Cc1ccc(NC(=O)NC(=O)CSc2nnc(-c3ccc(OC(F)F)cc3)n2N)c(C)c1, the inhibition was 2.1% (inactive). With COc1ccc(OC)c(/C=C/C(=O)OCC(=O)Nc2ccc3c(c2)OCCO3)c1 the inhibition was 24.4% (inactive). In the case of O=C(CN1CCN(c2ccccn2)CC1)N1CCc2ccccc21, the inhibition is reported as 5.5% (inactive). With COc1cccc(-c2nc3cc(C)ccc3o2)c1 the inhibition was 21% (inactive). CCCn1c(C)cc(/C=C(\C#N)C(=O)OCC(=O)Nc2cc(OC)c(OC)c(OC)c2)c1C was tested, and the inhibition was 5.7% (inactive). CC(=O)N1CCN(CC(=O)Nc2ccc(SC(F)F)cc2)CC1 was tested, and the inhibition was -3.7% (inactive). For Cc1sc2ncnc(Sc3nc4ccccc4s3)c2c1C, the inhibition was -5.9% (inactive). For Cc1nnc(NC(=O)Nc2ccc(Cl)c(Cl)c2)s1, the inhibition was 37% (inactive). With COC(=O)c1ccc(NC(=O)c2ccccc2NS(=O)(=O)c2ccccc2)cc1 the inhibition was 102% (active). In the case of O=C(N/N=C/c1cccc([N+](=O)[O-])c1)C1CC(=O)N(c2ccc(Br)cc2)C1 (stereo not given), the inhibition is reported as -4.8% (inactive). Cc1ccc(S(=O)(=O)NCc2csc(C)n2)c(C)c1 was tested, and the inhibition was -9% (inactive). In the case of O=C(CSc1ccc(C(F)(F)F)cc1[N+](=O)[O-])NCCOc1ccccc1, the inhibition is reported as -6% (inactive). In the case of Cc1cc(SCC(=O)NCCN2C(=O)CSC2=O)nc2ccccc12, the inhibition is reported as 13% (inactive). CCCCCC(=O)Nc1ccc2oc(-c3ccncc3)nc2c1 was tested, and the inhibition was -1.9% (inactive). C/C(=N\NC(=O)c1cc2c(s1)CCC(C)C2)c1cccnc1 (stereo not given) was tested, and the inhibition was 1.2% (inactive). For CC(C)COP(=O)(c1ccc(N(C)C)cc1)C(Nc1ccccc1)c1cccnc1 (stereo not given), the inhibition was -5.3% (inactive).
